Shiga toxin inh: Shiga toxin inhibition; Vero cells, Shiga toxin protein synthesis inhibition reporter; AID 2315; inhibition, % at 38.7 µM; 9.2% of 290,000 active; in the data active = inhibition mostly above about 28%, no sharp cut-off; inactive = mostly below about 43%; also: 0% is about no effect
LmPK inh: blocks Leishmania mexicana pyruvate kinase activity | purified LmPK, Kinase-Glo ATP luminescence, 1 h | Potency, µM (doses to about 57.5 µM), for inactives: at the highest dose activity change, negative = inhibition, hits mostly inhibitors | 0.37% of 290,000 active | AID 1721; also: potency is read from the fitted curve at half-maximal effect; % is scaled to controls: 0 for no effect and ±100 for the full control effect
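Screened at intermediate enzyme activity to detect both inhibitors and activators: LmPK at 0.1 nM, with a 0.5 nM enzyme column as activation reference. PEP 0.5 mM, ADP 0.1 mM; ATP detected by luminescence after 1 h.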
RE007 growth inh: less growth of the S. pombe RE007 Vpr strain; Potency, µM (highest dose often 92.2 µM), for inactives: at the highest dose activity change, negative = less growth, most hits filed as inhibitors; S. pombe RE007 Vpr strain, BacTiter-Glo ATP luminescence, 24 h; 0.21% of 360,000 active; active = well fitted falling curve with a large enough effect; inconclusive = small, poorly fitted or top-dose-only effect; inactive = no such curve, though single readings can be large or run the other way; also: potency is read from the fitted curve at half-maximal effect; % is scaled to controls: 0 for no effect and ±100 for the full control effect; nearly all actives have a fitted effect of over 50% in size
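Fission yeast RE007 carrying one integrated HIV-1 vpr copy, seeded at OD 0.01 in PMG+AL medium with 23 nL pinned compound. Grown 24 h at 30 degrees; viability read by BacTiter-Glo luminescence after 5 min.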
Cycloheximide cs: affects cycloheximide protein synthesis inhibition readout, counter-screen; 12% of 300,000 active; AID 2314; max response, %; cell reporter, cycloheximide protein synthesis inhibition counterscreen; in the data active = max response mostly above about 13%, no sharp cut-off; inactive = mostly below about 14%; also: read at 38.3 µM for the half of the compounds with a filed dose; 0% is about no effect
Tb PYK inh: inhibitors of Trypanosoma brucei pyruvate kinase. TbPYK enzyme, Kinase-Glo Plus ATP luminescence, 45 min. Potency, µM (doses to about 76.8 µM), for inactives: top-dose activity, negative = inhibition, most hits filed as inhibitors. AID 624173. Q57TT1. 0.12% of 410,000 active; also: potency is read from the fitted curve at half-maximal effect; % is scaled to controls: 0 for no effect and ±100 for the full control effect; nearly all actives have a fitted effect of over 50% in size
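In this concentration-response screen, enzyme-free wells defined baseline while DMSO plates tracked drift. Each reaction combined TbPYK, substrate, compound and 130 uM ADP for 45 min at room temperature. Kinase-Glo Plus luminescence gave the signal.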
FBPA Giardia inh: Giardia lamblia aldolase inhibition. Potency, µM (highest dose often 59.6 µM), for the others: top-dose activity, negative = inhibition, actives largely listed as inhibitors. AID 2451. A8B2U2. 0.71% of 290,000 active. purified Giardia FBPA; also: potency is read from the fitted curve at half-maximal effect; % is scaled to controls: 0 for no effect and ±100 for the full control effect; nearly all actives have a fitted effect of over 55% in size
Target sequence (A8B2U2 whole entry, looked up): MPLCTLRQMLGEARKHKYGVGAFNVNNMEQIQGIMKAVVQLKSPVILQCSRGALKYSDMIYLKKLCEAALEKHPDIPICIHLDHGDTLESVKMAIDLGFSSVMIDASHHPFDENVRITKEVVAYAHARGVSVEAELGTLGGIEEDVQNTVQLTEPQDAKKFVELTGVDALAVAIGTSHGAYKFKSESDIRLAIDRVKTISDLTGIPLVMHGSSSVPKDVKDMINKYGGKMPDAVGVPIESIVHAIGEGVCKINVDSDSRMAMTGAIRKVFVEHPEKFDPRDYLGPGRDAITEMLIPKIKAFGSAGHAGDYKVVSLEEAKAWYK
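40 nM FBPA preincubated 10 min at RT with compound (up to 57.5 uM final), then substrate plus GAPDH/TPI/NAD/arsenate coupling and diaphorase/resazurin added. Fluorescence read after 20 min at RT, 525/598 nm.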
* marks the source's active call; other numbers are inactive results; ? = inconclusive; . = no result shown; + = active, no number; [ ] = another dose, or the depositor's remark. The full list was thinned out, with hits kept by preference. Unless noted, calls follow the shape of the dose curve; as a rule, active = well fitted curve in the direction sought with a large enough effect; inconclusive = small, poorly fitted or top-dose-only effect, or another doubt; inactive = no such curve, though single readings can be large; an effect the other way counts as inactive or inconclusive.

SMILES | Shiga toxin inh | LmPK inh | RE007 growth inh | Cycloheximide cs | Tb PYK inh | FBPA Giardia inh
COc1ccc(CCNC(=O)c2cnccn2)cc1 | 3 | 3% | 5% | -5 | -10% | -3%
N/C(Cc1cccs1)=N\OC(=O)COc1ccccc1Cl | 119* | -6% | -5% | 60* | 2% | -4%
CCSc1nnc(-c2ccccc2N)c(=O)[nH]1 | 53* | 1% | -17% | 24* | -8% | -2%
CSc1ccc(CN(C)CC(=O)Nc2c(F)cccc2F)cc1 | -6 | 1% | -3% | -2 | -7% | 20µM*
CC(=O)Nc1ccc(S(=O)(=O)NC2=NCN(C(C)C)CN2)cc1 | . | . | . | . | 6% | .
COc1cc2c(=O)c(S(=O)(=O)c3ccc(F)cc3)cn(Cc3ccc(Cl)cc3)c2cc1OC | . | . | . | . | -11% | .
Nc1[nH]c(C(=O)c2ccccc2)c(-c2ccc(C(F)(F)F)cc2)c1C(=O)NCc1ccc(Cl)cc1Cl | . | . | 27% | . | 5% | .
CCCOc1cccc(C2C(C(=O)c3cccs3)=C(O)C(=O)N2CCN2CCOCC2)c1 (configuration not stated) | -4 | -2% | 7% | -4 | 2% | -12%
CC(=O)O[C@@]12CO[C@@H]1C[C@H](O)[C@@]1(C)C(=O)[C@H](O)C3=C(C)[C@@H](OC(=O)C(O)[C@@H](NC(=O)OC(C)(C)C)c4ccccc4)C[C@@](O)([C@@H](OC(=O)c4ccccc4)[C@H]21)C3(C)C (some centres not stated) | . | . | . | . | 4% | .
Cc1ccc(NC(=O)c2onc(C)c2Cl)cc1 | 62* | 1% | -21% | 30* | -7% | 0%
COc1ccc(C(=O)NCCCSC)cc1OC1CCN(C(C)C)CC1 | 7 | -1% | -7% | 5 | 3% | 2%
CCc1ccc(-c2cn3nc(C)c(C)nc3n2)cc1 | -24 | 1% | -24% | -1 | -15% | 5%
COc1cc(C(C)=O)ccc1OCC(=O)Nc1ccc2nc(C)sc2c1 | . | . | -9% | . | 4% | .
Nc1ccc2nc3c(c(Cl)c2c1)CCCC3 | 28 | 0% | -21% | 29* | -12% | -11%
CCOC(=O)CN(Cc1sccc1C)C(=O)Nc1cccc(OC)c1 | 48* | 4% | -11% | 12* | 4% | -1%
O=C(NCCc1ccccc1)c1cc2ncc(Br)cn2n1 | 46 | -15% | 0% | 26* | -7% | ?
CCC(=O)Nc1ccc(N2CCN(CC)CC2)c(Cl)c1 | -14 | 4% | -7% | 12 | 2% | .
O=C(Nc1ccc2c(c1)OCO2)c1ccc(Cl)c(S(=O)(=O)N2CCOCC2)c1 | 39* | -7% | 4% | 16* | -2% | .
Cc1nc(OCc2ccccc2)c2ccccc2n1 | -17 | 6% | -1% | -1 | 3% | 5%
Cc1ccc(C(=O)COC(=O)c2cccc(NC(=O)c3ccc([N+](=O)[O-])cc3[N+](=O)[O-])c2)cc1 | 136* | -7% | -8% | 36* | 5% | 5%
COc1ccc(-c2cc(C(=O)OCC(=O)c3ccc(C)cc3)c3cccc(Cl)c3n2)cc1 | . | . | . | . | -3% | .
COC(=O)c1cccc(NC(=O)/C=C/c2ccc([N+](=O)[O-])cc2)c1 | 13 | 1% | 3% | 10 | 1% | 3%
CN1CCc2c(sc3c2C(=O)NC(c2cccc(OC(=O)c4cccs4)c2)N3)C1 (configuration not stated) | 70* | -2% | -13% | 45* | -10% | -26%
CCOc1ccc(-c2nonc2NC(=O)c2ccco2)cc1OCC | 36* | -9% | 5% | 18 | 2% | .
CC(=O)c1cnc(Nc2nc(C)c3ccc(C)cc3n2)nc1C | -14 | 1% | 16% | -6 | 2% | -7%
SMILES | Shiga toxin inh | LmPK inh | RE007 growth inh | Cycloheximide cs | Tb PYK inh | FBPA Giardia inh
O=C1/C(=C/c2cccc(Cl)c2)SC(=S)N1CCC(=O)N1CCCCC1CCO (configuration not stated) | 26 | -7% | -6% | 15 | -4% | .
Cc1cccnc1NC(=S)Nc1ccc(Br)cc1Cl | 126* | -6% | -4% | 79* | -5% | -7%
CN(CC(=O)N1CCN(c2ccccn2)CC1)S(=O)(=O)c1ccccc1 | 50* | -6% | -6% | 43* | -5% | 6%
OCCc1c[nH]c2ccc(C(F)(F)F)cc12 | 5 | -1% | -12% | -3 | -1% | -2%
O=C(Cn1cnc2ccccc2c1=O)c1cccs1 | -8 | -1% | 21% | -3 | 3% | 0%
Cc1ccc(S(=O)Cc2nc(-c3ccc(C(=O)NCc4cccc(C)c4)cc3)oc2C)cc1 (configuration not stated) | . | . | . | . | -7% | .
Cc1ccc(OCCC(=O)OCC(=O)NC2CCS(=O)(=O)C2)cc1 (configuration not stated) | . | . | -12% | . | 2% | .
COc1cccc(C(=O)N2CCN(c3ncccn3)CC2)c1 | -6 | 2% | -4% | -3 | -2% | 8%
O=S(=O)(NCC(c1cccs1)S(=O)(=O)c1ccccc1)c1ccccc1 (configuration not stated) | . | . | . | . | 3% | .
CCN(CC)S(=O)(=O)c1ccc(NC(=O)c2ccc(CN3CCOCC3)cc2)cc1 | 5 | 2% | -7% | 1 | 4% | -1%
Brc1ccc(NC2=Nc3ccccc3CC2)cc1 | + | -1% | 6% | 56* | -25% | .
CCOc1ccc(-c2nc3c(C#N)c[nH]n3c2NC2CCCCC2)cc1 | . | . | . | . | -1% | .
CCCCSc1nnc2c(n1)[nH]c1ccccc12 | 128* | -1% | -14% | 46* | -13% | -5%
COc1ccccc1C(=O)OCC(=O)c1cccc([N+](=O)[O-])c1 | -9 | -4% | -17% | 28* | -3% | 0%
COC(=O)c1c(NC(=O)C2CC2)sc(C(=O)Nc2ccccc2)c1C | 52* | 1% | 3% | 25* | -22% | -3%
CCOC(=O)c1ccccc1NC(=O)NCc1c(-n2cccc2)sc2c1CCCC2 | . | . | . | . | 3% | .
COCCN(C(=O)Nc1ccc(F)cc1F)c1nc2ccccc2s1 | 48* | -2% | -14% | 34* | 3% | 8%
CCCCn1c(C(C)NC(=O)c2ccccc2)nc2ccccc21 (configuration not stated) | . | . | . | . | -2% | .
COC(=O)C1CCN(CC(=O)Nc2ccc(OC)c(Cl)c2)CC1 | 6 | 2% | 7% | 13 | 0% | 4%
CC(=O)Nc1ccc(/C(C)=N/NS(=O)(=O)c2ccccc2)cc1 | 7 | -7% | 8% | 23* | -10% | 2%
CCn1c(C(=O)O)c(S(=O)(=O)c2ccc(Cl)cc2)c2ccccc21 | -2 | 7% | -12% | -3 | -8% | -12%
O=C(N/N=C/c1cccc([N+](=O)[O-])c1)c1c[nH]c2ccccc12 | 79* | 1% | -3% | 34* | 5% | -14%
Cc1nnsc1C(=O)NNc1ccc(C(C)C)cc1 | 59* | -14% | 4% | 40* | -6% | -3%
CCS(=O)(=O)c1ncc(N(Cc2cccc(F)c2)Cc2ccco2)c(C(=O)Nc2ccccc2Cl)n1 | . | . | . | . | -3% | .

Screening data from PubChem BioAssay.
